{"source": "PubChem BioAssay (NCATS)", "note": "Results filed as inconclusive are left out. Active and inactive are the calls of the source. Calls come from the whole dose curve; as a rule, active = well fitted inhibition curve with a large enough effect; inconclusive = small, poorly fitted or top-dose-only effect; inactive = no such curve, though single readings can be large or run the other way. % is set by controls: 0 for no effect and ±100 for the full control effect; potency is the fitted concentration of half-maximal effect.", "data": [{"biological_target": "N-terminal Xaa-Pro-Lys N-methyltransferase 1 (Homo sapiens) (UniProt Q9BV86)", "sequence (Q9BV86 whole entry, looked up)": "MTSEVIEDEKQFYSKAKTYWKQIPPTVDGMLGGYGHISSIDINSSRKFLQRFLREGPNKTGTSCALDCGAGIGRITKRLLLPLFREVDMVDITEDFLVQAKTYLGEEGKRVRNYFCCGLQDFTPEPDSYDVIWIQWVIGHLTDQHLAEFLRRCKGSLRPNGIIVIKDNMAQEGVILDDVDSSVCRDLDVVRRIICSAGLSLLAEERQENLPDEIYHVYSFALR", "assay": "qHTS Assay for Inhibitors of N-terminal methyltransferase 1 (NTMT1): LOPAC validation of the NTMT1 SAHH-coupled ThioGlo3 Assay (AID 1347143);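 note: SAH from peptide methylation measured as thiol fluorescence via SAHH coupling and ThioGlo3; nearly all actives have a fitted effect of over 70% in size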", "conditions": "recombinant NTMT1, SAHH-coupled ThioGlo3 fluorescence; series mostly up to 114 µM; activity change, negative = inhibition: at the top concentration", "procedure,_shortened": "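Steps: dispense 125nM NTMT1; pin-transfer test compounds at several concentrations, with 1uM RCC1-6 peptide as control; incubate 1 min; start with reagent holding 100uM SAM, 10uM SAHH, 15uM ThioGlo3; read at 0 and 30 min.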", "values": [{"smiles": "O=C1NC(=O)c2c1c(-c1ccccc1)cc1[nH]c3ccc(O)cc3c21", "Potency": "50.1 µM (active)"}, {"smiles": "COC(=O)c1c(C)[nH]c(C)c1C(=O)c1ccccc1Cc1ccccc1", "activity change, negative = inhibition": "-4.79% (inactive)"}, {"smiles": "CS(=O)(=O)c1ccc(-n2nc(C(F)(F)F)cc2-c2ccc(F)cc2)cc1", "activity change, negative = inhibition": "-3.86% (inactive)"}, {"smiles": "O=S(=O)(c1cccc2c(I)cccc12)N1CCCNCC1", "Potency": "39.8 µM (active)"}, {"smiles": "CNCC[C@H](Oc1ccc(C(F)(F)F)cc1)c1ccccc1", "activity change, negative = inhibition": "-29.3% (inactive)"}, {"smiles": "O=C(Nc1ccncc1)c1cc([N+](=O)[O-])ccc1Cl", "activity change, negative = inhibition": "-15.3% (inactive)"}, {"smiles": "CC(C)NCC(O)COc1cccc2ccccc12", "note": "(stereo not drawn)", "activity change, negative = inhibition": "-29.3% (inactive)"}, {"smiles": "NC[C@@H]1O[C@H](C23CC4CC(CC(C4)C2)C3)Cc2c1ccc(O)c2O", "Potency": "50.1 µM (active)"}, {"smiles": "COc1cc(SC)ccc1C(=O)N1CCC(Cc2ccccc2)CC1", "activity change, negative = inhibition": "-11.8% (inactive)"}, {"smiles": "NS(=O)(=O)C#Cc1ccccc1", "activity change, negative = inhibition": "-12.9% (inactive)"}, {"smiles": "O=C(O)c1cc(=O)c2c(Cl)cc(Cl)cc2[nH]1", "activity change, negative = inhibition": "-25.8% (inactive)"}, {"smiles": "O=C(Nc1ccc2c(c1)CCN(Cc1ncn[nH]1)C2)c1ccccc1-c1ccc(C(F)(F)F)cc1", "activity change, negative = inhibition": "-18.2% (inactive)"}, {"smiles": "CN1[C@@H](CC(=O)c2ccccc2)CCC[C@H]1C[C@H](O)c1ccccc1", "activity change, negative = inhibition": "-17.7% (inactive)"}, {"smiles": "CCNc1nc2c(ncn2[C@H]2C[C@H](O)[C@@H](CO)O2)c(=O)[nH]1", "activity change, negative = inhibition": "-24% (inactive)"}, {"smiles": "CCN(CC)CCCCNc1ncc2cc(-c3c(Cl)cccc3Cl)c(NC(=O)NC(C)(C)C)nc2n1", "Potency": "44.7 µM (active)"}, {"smiles": "COc1ccccc1CNCCCCCCNCCCCCCCCNCCCCCCNCc1ccccc1OC", "Potency": "35.5 µM (active)"}, {"smiles": "N[C@H](CCCP(=O)(O)O)C(=O)O", "activity change, negative = inhibition": "-18.2% (inactive)"}, {"smiles": "CC(C)NC[C@H](O)COc1cccc2[nH]ccc12", "activity change, negative = inhibition": "-6.26% (inactive)"}]}]}
